# In PubChem BioAssay (Tox21):
# A number with no mark means an inactive call. Inconclusive results are not listed. Entries that show only a call come without a potency. The source made the active and inactive calls. Unless noted, calls come from the whole dose curve; as a rule, active = well fitted curve in the direction sought with a large enough effect in the repeat runs; inconclusive = weak or mixed curves; inactive = no such curve, though single readings can be large; an effect the other way counts as inactive or inconclusive.
# How the values were obtained:
# [1] = qHTS assay for small molecules that induce genotoxicity in human embryonic kidney cells expressing luciferase-tagged ATAD5 - cell viability (AID 651634; calls by dose curve; note: nearly all actives have a fitted effect of over 25% in size; note: potency is the fitted concentration of half-maximal effect)
# Procedure, shortened: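 Fluorescence from CellTiter-Fluor, reporting protease activity within live cells, served as the viability read-out. HEK293T cells carrying luciferase-tagged ATAD5 had been treated with compound for 15.5 hr at 37C.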
# [2] = qHTS assay for small molecule disruptors of the mitochondrial membrane potential - cell viability (AID 720634; calls by dose curve;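 note: human HepG2 liver cancer cells; nearly all actives have a fitted effect of over 20% in size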)
# Procedure, shortened: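 Cells: HepG2, 2,000/well, attached overnight. Compound 1 hr, 37 C/5% CO2. +m-MPI dye, +CellTiter-Glo 30 min RT. Readout: luminescence (ATP).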
# [3] = qHTS assay for small molecule disruptors of the mitochondrial membrane potential (AID 720635); note: potency is the fitted concentration of half-maximal effect
# Procedure, shortened: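 HepG2 cells exposed to compound 1 hr at 37C, then Mito-MPS dye 30 min. Ratio read of aggregate (540/590 nm) versus monomer (490/535 nm) fluorescence.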
# [4] = qHTS assay to test for compound auto fluorescence at 535 nm (green) in HepG2 cells (AID 720675)
# [5] = qHTS assay to test for compound auto fluorescence at 460 nm (blue) in HEK293 cells (AID 720678)
# Procedure, shortened: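 HEK293 cells (2,000/well, medium with 10% dialyzed FBS) attached 4-5 hr, then exposed to compound overnight at 37C, 5% CO2. Blue fluorescence read at 405/460 nm, with triamterene as reference fluorophore.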
# [6] = qHTS assay to test for compound auto fluorescence at 590 nm (red) in HEK293 cells (AID 720679)
# Procedure, shortened: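 HEK293 cells (2,000/well, 10% dialyzed FBS) attached 4-5 hr, then dosed with compound or DMSO and incubated overnight at 37C, 5% CO2. Red fluorescence read at 540/590 nm, Rose Bengal sodium as reference fluorophore.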
# [7] = qHTS assay to test for compound auto fluorescence at 535 nm (green) in HEK293 cells (AID 720680)
# [8] = qHTS assay to test for compound auto fluorescence at 460 nm (blue) in HEK293 cell free culture (AID 720681)
# Procedure, shortened: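 Compounds were added to cell-free DMEM with 10% FBS and fluorescence read directly. The blue channel used 405 nm excitation and 460 nm emission, with triamterene as the reference fluorophore.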
# [9] = qHTS assay to test for compound auto fluorescence at 535 nm (green) in HEK293 cell free culture (AID 720682)
# Procedure, shortened: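 Using fluorescein as calibrant, autofluorescence was quantified at 485/535 nm in cell-free DMEM containing 10% FBS after pintool addition of compound or vehicle.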
# [10] = qHTS assay to test for compound auto fluorescence at 590 nm (red) in HEK293 cell free culture (AID 720683)
# Procedure, shortened: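 Cell-free wells of DMEM with 10% FBS received compound, and intrinsic fluorescence was read at excitation/emission 540/590 nm. Values expressed as equivalence to Rose Bengal sodium.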
# [11] = qHTS assay to test for compound auto fluorescence at 590 nm (red) in HepG2 cell free culture (AID 720684)
# Procedure, shortened: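 Compound was pinned into wells holding MEM with 10% FBS and no cells, and red fluorescence was read at Ex/Em 540/590 nm. Signal is expressed as auto fluorescence equivalency relative to Rose Bengal sodium.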
# [12] = qHTS assay to test for compound auto fluorescence at 460 nm (blue) in HepG2 cell free culture (AID 720685)
# Procedure, shortened: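 Compound (23 nL) or DMSO pinned into cell-free MEM with 10% FBS; blue fluorescence read at 405/460 nm excitation/emission, expressed as auto-fluorescence equivalency to triamterene.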
# [13] = qHTS assay to test for compound auto fluorescence at 460 nm (blue) in HepG2 cells (AID 720687)
# Procedure, shortened: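 HepG2 cells in MEM with 10% FBS, attached overnight at 37 C, were exposed to compound or DMSO for 1 hr at 37 C, 5% CO2. Blue fluorescence was read at 405/460 nm, with triamterene as reference fluorophore.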
# [14] = target: Glucocorticoid receptor (Homo sapiens) (UniProt P04150); assay: qHTS assay to identify small molecule agonists of the glucocorticoid receptor (GR) signaling pathway (AID 720691; active = well fitted activation curve with a large enough effect in the signal ratio in the repeat runs, not every such curve was filed as active; the % refers to the signal ratio); settings: GR-bla HeLa, beta-lactamase reporter ratio, 18 h; activation: at 62.4 µM (top of the series) unless noted
# Chain of Glucocorticoid receptor (Homo sapiens) (P04150 whole entry, looked up): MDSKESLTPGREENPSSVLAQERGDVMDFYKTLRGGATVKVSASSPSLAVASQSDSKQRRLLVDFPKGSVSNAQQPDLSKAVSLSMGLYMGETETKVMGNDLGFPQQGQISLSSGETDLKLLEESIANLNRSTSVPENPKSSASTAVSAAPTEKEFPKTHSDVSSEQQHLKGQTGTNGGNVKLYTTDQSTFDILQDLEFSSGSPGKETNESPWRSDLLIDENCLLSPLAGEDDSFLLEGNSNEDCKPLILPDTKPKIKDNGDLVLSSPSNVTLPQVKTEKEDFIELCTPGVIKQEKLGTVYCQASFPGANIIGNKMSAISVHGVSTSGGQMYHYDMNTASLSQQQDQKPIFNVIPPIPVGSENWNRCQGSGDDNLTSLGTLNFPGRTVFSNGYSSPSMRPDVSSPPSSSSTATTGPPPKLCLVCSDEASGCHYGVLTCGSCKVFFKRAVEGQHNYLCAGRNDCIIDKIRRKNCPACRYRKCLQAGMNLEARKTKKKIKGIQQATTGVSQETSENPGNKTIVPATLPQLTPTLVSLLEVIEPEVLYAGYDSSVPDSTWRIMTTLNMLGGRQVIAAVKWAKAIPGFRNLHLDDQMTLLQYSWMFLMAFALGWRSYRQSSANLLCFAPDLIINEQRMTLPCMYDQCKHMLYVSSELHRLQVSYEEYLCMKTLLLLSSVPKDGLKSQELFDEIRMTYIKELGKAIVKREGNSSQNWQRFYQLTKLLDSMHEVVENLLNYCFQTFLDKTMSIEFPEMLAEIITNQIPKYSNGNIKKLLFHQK
# Procedure, shortened: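 Fluorescence intensity from LiveBLAzer B/G FRET substrate (2 h, room temperature) reports beta-lactamase expression driven by the glucocorticoid response element in GR-bla HeLa cells after 18 h compound exposure at 37 C.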
# [15] = qHTS assay for small molecules that induce genotoxicity in human embryonic kidney cells expressing luciferase-tagged ATAD5 (AID 651632); note: nearly all actives have a fitted effect of over 15% in size
# Procedure, shortened: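 ATAD5-luc HEK293T, 2,000 cells/well; cpd or DMSO pin-transferred; 16 hr, 37C/5% CO2; Amplite 30 min RT; luminescence.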
# [16] = qHTS assay to test for compound auto fluorescence at 590 nm (red) in HepG2 cells (AID 720674)
# Procedure, shortened: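 Fluorescence at 590 nm emission following 540 nm excitation was recorded from HepG2 wells one hour after compound transfer, with DMSO-only wells as vehicle and Rose Bengal sodium equivalency as the scale.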
# [17] = qHTS assay to test for compound auto fluorescence at 535 nm (green) in HepG2 cell free culture (AID 720686)
# [18] = target: Glucocorticoid receptor (Homo sapiens) (UniProt P04150); assay: qHTS assay to identify small molecule antagonists of the glucocorticoid receptor (GR) signaling pathway (AID 720692; active = well fitted inhibition curve with a large enough effect in the signal ratio in the repeat runs, not every such curve was filed as active; the % refers to the signal ratio)
# Procedure, shortened: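 HeLa GR-bla cells; cmpd + dex 5 nM final, 18 h 37 C; LiveBLAzer B/G FRET substrate 2 h RT; fluorescence intensity read. Antagonist mode, qHTS.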
# [19] = qHTS assay for small molecule agonists of the p53 signaling pathway - cell viability (AID 651633; calls by dose curve;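 note: p53RE-bla HCT reporter cells with a stable beta-lactamase p53 reporter; nearly all actives have a fitted effect of over 30% in size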)
# Procedure, shortened: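 p53RE-bla cells were treated with compound for 16 hours at 37 C. Cytotoxicity was then measured as CellTiter-Glo luminescence after 30 min at room temperature.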
smiles,measurement,setting,value
C=CC(=O)OCCOCCOC(=O)C=C,Potency,[1],61.4 µM (active)
same,Potency,[2],inactive
same,Potency,[3],inactive
same,Potency,[4],inactive
same,outcome,[5],inactive
same,Potency,[6],inactive
same,outcome,[7],inactive
same,outcome,[8],inactive
same,outcome,[9],inactive
same,Potency,[10],inactive
same,Potency,[11],inactive
same,outcome,[12],inactive
same,outcome,[13],inactive
same,Potency,[14],inactive
CCCCNc1ccc(C(=O)OCCOCCOCCOCCOCCOCCOCCOCCOCCOC)cc1,Potency,[15],inactive
same,Potency,[1],inactive
same,Potency,[2],inactive
same,Potency,[3],3.2 µM (active)
same,"fluorescence, relative to Rose Bengal",[16],-0.666% [at 18.6 µM]
same,"fluorescence, % of fluorescein control",[4],-0.0335% [at 18.6 µM]
same,"fluorescence, % of triamterene",[5],-0.29% [at 18.6 µM]
same,"fluorescence, % of fluorescent control",[6],0.183% [at 18.6 µM]
same,"fluorescence, % of fluorescein",[7],-0.0088% [at 18.6 µM]
same,"fluorescence, % of fluorescent control",[8],-0.35% [at 18.6 µM]
same,activity change,[9],-0.0595% [at 18.6 µM]
same,"fluorescence, % of Rose Bengal",[11],-0.448% [at 18.6 µM]
same,"fluorescence, % of fluorescent control",[12],-0.106% [at 18.6 µM]
same,"fluorescence, % of fluorescein control",[17],-0.018% [at 18.6 µM]
same,"fluorescence, % of fluorescent control",[13],-0.0219% [at 18.6 µM]
same,Potency,[14],inactive
same,Potency,[18],inactive
COc1ccnc(CS(=O)c2nc3ccc(OC(F)F)cc3[nH]2)c1OC (stereo not drawn),Potency,[15],inactive
same,Potency,[19],inactive
same,Potency,[2],inactive
same,Potency,[16],inactive
same,Potency,[4],inactive
same,outcome,[5],inactive
same,Potency,[6],inactive
same,outcome,[7],inactive
same,outcome,[8],inactive
same,outcome,[9],inactive
same,Potency,[10],inactive
same,Potency,[11],inactive
same,outcome,[12],inactive
same,outcome,[13],inactive
same,Potency,[14],inactive
Clc1ccc2c(c1)CCc1cccnc1C2=C1CCNCC1,Potency,[15],inactive
same,Potency,[19],inactive
same,Potency,[2],inactive
same,Potency,[16],inactive
same,Potency,[4],inactive
same,outcome,[7],inactive
same,outcome,[8],inactive
same,outcome,[9],inactive
same,Potency,[10],inactive
same,Potency,[11],inactive
same,outcome,[12],inactive
same,Potency,[17],inactive
same,outcome,[13],inactive
same,Potency,[14],inactive
CCCCCCCCCCO[C@@H]1O[C@H](CO)[C@@H](O)[C@H](O)[C@H]1O,Potency,[15],inactive
same,Potency,[1],inactive
same,Potency,[2],inactive
same,Potency,[16],inactive
same,Potency,[4],inactive
same,outcome,[8],inactive
same,outcome,[9],inactive
same,Potency,[10],inactive
same,Potency,[11],inactive
same,outcome,[12],inactive
same,Potency,[17],inactive
same,outcome,[13],inactive
S=C([S-])NCCNC(=S)[S-].[Mn+2],Potency,[15],inactive
same,Potency,[19],inactive
same,Potency,[2],inactive
same,Potency,[16],inactive
same,Potency,[4],inactive
same,outcome,[5],inactive
same,outcome,[7],inactive
same,outcome,[8],inactive
same,outcome,[9],inactive
same,Potency,[10],inactive
same,Potency,[11],inactive
same,outcome,[12],inactive
same,Potency,[17],inactive
same,outcome,[13],inactive
same,Potency,[14],inactive
CCOC(=O)NCCOc1ccc(Oc2ccccc2)cc1,Potency,[15],inactive
same,Potency,[19],inactive
same,Potency,[3],27.3 µM (active)
same,Potency,[16],inactive
same,Potency,[4],inactive
same,outcome,[5],inactive
same,outcome,[7],inactive
same,outcome,[8],inactive
same,outcome,[9],inactive
same,Potency,[10],inactive
same,Potency,[11],inactive
same,outcome,[12],inactive
same,Potency,[17],inactive
same,outcome,[13],inactive
O=C(O)CC(=O)C(=O)O,Potency,[15],inactive
same,Potency,[1],inactive
same,Potency,[2],inactive
same,Potency,[16],inactive
same,Potency,[4],inactive
same,outcome,[5],inactive
same,Potency,[6],inactive
same,outcome,[8],inactive
same,outcome,[9],inactive
same,Potency,[10],inactive
same,Potency,[11],inactive
same,outcome,[12],inactive
same,Potency,[17],inactive
same,outcome,[13],inactive
same,Potency,[14],inactive
same,Potency,[18],inactive
O=C(CS)Nc1ccccc1,Potency,[15],inactive
same,Potency,[2],inactive
same,Potency,[4],inactive
same,outcome,[5],inactive
same,Potency,[6],inactive
same,outcome,[8],inactive
same,outcome,[9],inactive
same,Potency,[10],inactive
same,Potency,[11],inactive
same,outcome,[12],inactive
same,Potency,[17],inactive
same,outcome,[13],inactive
O=C(O)c1ccc(S(=O)(=O)O)cc1C(=O)O,Potency,[15],inactive
same,Potency,[19],inactive
same,Potency,[2],inactive
same,Potency,[4],inactive
same,outcome,[5],inactive
same,Potency,[6],inactive
same,outcome,[7],inactive
same,outcome,[8],inactive
same,outcome,[9],inactive
same,Potency,[10],inactive
same,Potency,[11],inactive
same,outcome,[12],inactive
same,Potency,[17],inactive
same,outcome,[13],inactive
